Calls of active or inactive are those of the source.
These molecules were tested against Homeobox protein Hox-A13 (Mus musculus) (UniProt Q62424) (assay: disruptors of Hoxa13 oligonucleotide interaction – biochemical, fluorescence polarization, labeled oligonucleotide, primary screen (AID 1185)). Details: Hoxa13:DNA binding, 15 min, higher = more signal, called active from +8 up or from −8 down.
Homeobox protein Hox-A13 (Mus musculus), sequence (Q62424 whole entry, looked up): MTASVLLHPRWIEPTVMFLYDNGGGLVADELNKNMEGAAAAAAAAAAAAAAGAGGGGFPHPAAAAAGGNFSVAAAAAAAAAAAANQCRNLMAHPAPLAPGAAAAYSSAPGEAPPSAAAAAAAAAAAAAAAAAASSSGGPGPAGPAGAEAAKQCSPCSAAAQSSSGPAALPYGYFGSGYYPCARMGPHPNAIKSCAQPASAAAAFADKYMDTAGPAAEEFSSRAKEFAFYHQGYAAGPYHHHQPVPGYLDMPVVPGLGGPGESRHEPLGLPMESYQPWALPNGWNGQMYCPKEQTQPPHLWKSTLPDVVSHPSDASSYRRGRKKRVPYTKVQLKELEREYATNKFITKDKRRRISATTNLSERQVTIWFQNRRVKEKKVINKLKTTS
In the case of `C[C@@H]1NC(=O)[C@H](Cc2ccccc2)NC(=O)[C@@]23C(=O)N[C@@H](Cc4ccccc4)C2[C@H](C)[C@@]2(C)O[C@H]2C3/C=C/C/C=C\CNC1=O` (stereo partly specified), the z-score is reported as -6.67 (inactive). With `Cc1cc(C)c(C(O)C2C=CC3C(=O)N(C)C(=O)C3N2N2CCCCC2)c(C)c1` (stereo unspecified) the z-score was -3.3 (inactive). For `CCCNC(=O)[C@@]1(Sc2ccc(C)cc2)CC(=O)N(Cc2ccccc2Cl)[C@@H]1c1ccc(CO)cc1`, the z-score was -1.4 (inactive). `Cc1ccc(S[C@]2(C(=O)NC3CC3)CC(=O)N(Cc3cc(C(F)(F)F)cc(C(F)(F)F)c3)[C@@H]2c2ccc(CO)cc2)cc1` was tested, and the z-score was -2.7 (inactive). With `COC(=O)C[C@H]1O[C@]2(C(=O)N(Cc3ccccc3)c3ccc(I)cc32)[C@@H](C)[C@@H]1[Si](C)(C)c1ccc(OC)cc1` the z-score was 1.04 (inactive). In the case of `O=C(NCC(O)CO)[C@]1(Cc2ccccc2)N=C(c2ccc(OCCCO)cc2)O[C@@H]1c1ccccc1` (stereo partly specified), the z-score is reported as -4.2 (inactive). In the case of `CCOC(=O)C[C@H]1[C@H](OC(=O)Cc2ccc3c(c2)OCO3)[C@@H](NC(=O)CC(C)C)c2cc(OCCCO)ccc2N1C(=O)c1ccccc1`, the z-score is reported as -1.41 (inactive). With `COc1ccc([Si](C)(C)[C@H]2[C@H](CCO)O[C@@]3(C(=O)N(Cc4ccc(N5CCCCC5=O)cc4)c4ccccc43)[C@@H]2C)cc1` the z-score was -4.54 (inactive). `COc1ccc(CCN2C(=O)[C@@]3(c4ccc([N+](=O)[O-])cc4)CC(=O)N(CC45CC6CC(CC(C6)C4)C5)[C@@H]3c3ccc(CO)cc32)cc1` was tested, and the z-score was -2.14 (inactive). With `COCCCNC(=O)[C@@]1(Sc2ccc(C)cc2)CC(=O)N(Cc2cc(C(F)(F)F)cc(C(F)(F)F)c2)[C@@H]1c1ccc(CO)cc1I` the z-score was -1.21 (inactive). With `CN(C)CCCC[C@@H]1NC(=O)[C@@H]2C[C@H](C(=O)O)[C@H](c3ccc(O)cc3)N2C1=O` the z-score was 2.19 (inactive). `O=C1OCC=C[C@H]2OC34C=CCN(Cc5ccccc5)C(=O)[C@H]3N(CCO)C(=O)[C@@H]4[C@@H]12` (stereo partly specified) was tested, and the z-score was -4.18 (inactive). `C=C(C(=O)CC[C@H](OC(=O)c1ccccc1-c1ccccc1C(=O)O)c1ccc(CO)o1)C(C)C` was tested, and the z-score was -6.22 (inactive). `C=C(COC)C(=O)CC[C@H](OC(=O)c1ccccc1-c1ccccc1C(=O)O)c1cccc(OCCO)c1` was tested, and the z-score was -4.76 (inactive). `O=C(NCc1ccccc1)[C@@]1(Cc2ccccc2)COC(c2ccc(OCCCO)cc2)=N1` was tested, and the z-score was -4.9 (inactive). In the case of `CC(C)CN1C(=O)[C@@]2(Cc3ccccc31)c1ccccc1C(=O)N(C1CCCCC1)[C@H]2c1ccc(CO)cc1`, the z-score is reported as -0.429 (inactive). In the case of `CC(=O)NCCCC[C@@H]1NC(=O)[C@@H]2C[C@H](C(=O)NCc3ccc(F)cc3)[C@H](c3cccc(OCCO)c3)N2C1=O`, the z-score is reported as -4.11 (inactive). In the case of `CC(C)[C@H]1NC(=O)[C@@]23C(=O)N[C@@H](Cc4ccccc4)C2[C@H](C)[C@@]2(C)O[C@H]2C3/C=C/C/C=C\CNC(=O)[C@H](C)NC1=O` (stereo partly specified), the z-score is reported as -6.31 (inactive). For `COC(=O)[C@@]1(Cc2ccc(OC)cc2)[C@H]2c3cc(C(=O)N(C)C)n(CCc4ccc(OC)c(Br)c4)c3C[C@H]2CN1C(=O)c1ccccc1`, the z-score was -0.511 (inactive). `O=C1O[C@@H](c2ccccc2)[C@@H](c2ccccc2)N2[C@@H](c3ccc(OCCO)cc3)[C@]3(C(=O)Nc4ccc(C#CCCO)cc43)[C@@H](C(=O)N3CCN(c4ncccn4)CC3)[C@H]12` was tested, and the z-score was -0.282 (inactive). For `O=C1O[C@H](c2ccccc2)[C@H](c2ccccc2)N2[C@H]1[C@@H](C(=O)Nc1nc3ccccc3s1)[C@]1(C(=O)Nc3ccc(C#CC4=CCCCC4)cc31)[C@H]2c1ccccc1OCCO`, the z-score was -9.05 (active). In the case of `[N-]=[N+]=Nc1ccccc1C[C@@]1(C(=O)N2CCOCC2)N=C(c2ccc(OCCCO)cc2)O[C@@H]1c1ccccc1N=[N+]=[N-]`, the z-score is reported as -5.16 (inactive). In the case of `O=C1O[C@@H](c2ccccc2)[C@@H](c2ccccc2)N2[C@@H](c3ccc(O)cc3)[C@]3(C(=O)Nc4ccc(C#CC5(O)CCCCCC5)cc43)[C@@H](C(=O)Nc3nc4ccccc4s3)[C@H]12`, the z-score is reported as -0.586 (inactive). `COc1ccc([C@H]2C[C@H]3C(Br)=C[C@]2(OC)C(=O)[C@]32CO2)cc1` was tested, and the z-score was -1.48 (inactive). `CO[C@H]1O[C@H](CO)[C@@H](OC(=O)Nc2ccc(Oc3ccccc3)cc2)[C@H](OC(=O)Nc2ccccc2-c2ccccc2)[C@H]1OC(=O)Nc1ccccc1-c1ccccc1` was tested, and the z-score was 0.193 (inactive). In the case of `O=C1OCCC/C=C\[C@H]2OC34C=CCN(CCN5CCOCC5)C(=O)[C@H]3N(CCCCCO)C(=O)[C@@H]4C12` (stereo partly specified), the z-score is reported as -4.6 (inactive).
